What all share (settings): concentration: 1 μM,replicates: in singlicate; n = 1
Assay [1] deals with STK36.
The test system of assay [2] is STK39.
Assay [3] deals with SYK.
Assay [4] deals with SgK110.
Assay [5] concerns T1, TAK1.
T1 construct: gene MAP3K7

The test system of assay [6] is TAOK1.
Assay [7] has as its system TAOK2.
The test system of assay [8] is TAOK3.
Assay [9] relates to TBK1.
The test system of assay [10] is TEC.
Assay [11] deals with TESK1.
Assay [12] concerns TGFBR2.
Assay [13] deals with TIE1.
Assay [14] concerns T2, TIE2.
T2 construct: gene TEK

Assay [15] deals with TLK1.
For assay [16], the system named is TLK2.
Assay [17] concerns TNIK.
Assay [18] concerns TNK1.
Assay [19] has as its system TNK2.
Assay [20] deals with TGFBR1.

Structures are written as SMILES.
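Also: KINOMEscan kinase panel screen.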

In the case of `Nc1nc(Nc2ccccc2)cc(-c2ccc3c(N)n[nH]c3c2)n1` [GSK2225749], the “%Inh” value is 24% in [1]; 0% in assay [2]; 0% in assay [3]; 0% in [4]; 36% in assay [5]; 32% in [6]. The “%Inh” value in [7] amounted to 2%; in assay [8], 23%; in assay [9] it was 28%; in assay [10] it was 0%; in [11], 0%; in assay [12] it was 0%. The “%Inh” value in assay [13] stood at 35%; in assay [14], 3%; in assay [15], 0%; in [16] it was 2%; in assay [17] it was 46%; in assay [18] it was 0%. The “%Inh” value in assay [19] came to 0%.
Regarding `Cc1n[nH]c2ccc(-c3cc(OC[C@@H](N)Cc4ccccc4)cnc3-c3ccoc3)cc12.O=C(O)C(F)(F)F.O=C(O)C(F)(F)F` [GSK507358], the “%Inh” value in assay [1] turned out to be 0%; in assay [2] it was 0%; in assay [3], 0%; in [4], 0%; in assay [5], 97.9%; in [6], 92.4%. Further, the “%Inh” value came out at 5% in assay [7]; 74% in assay [8]; 18% in assay [9]; 0% in assay [10]; 19% in [11]; 0% in [20]. Further, the “%Inh” value in [12] is 0%; in assay [13], 0%; in [14], 0%; in assay [15] it was 0%; in assay [16], 0%; in [17] it was 96.5%. For the same compound, the “%Inh” value came to 0% in assay [18] and 10% in assay [19].
Consider `Cl.Cl.Nc1nc(-c2ccc3c(N)n[nH]c3c2)cc(N2CCCC(NC(=O)c3ccccc3)C2)n1` (stereo not drawn) [GSK2286775], for which the “%Inh” value in assay [1], in assay [2], in [3], in assay [4], in assay [5] and in [6] was 0% in each case. The “%Inh” value in [7] is 0%; in assay [8], 0%; in [9], 76%; in assay [10] it was 6%; in assay [11] it was 98.1%; in assay [20] it was 13%. Also, the “%Inh” value in assay [12] is 0%; in assay [13], 0%; in assay [14], 0%; in assay [15] it was 18%; in assay [16], 16%; in assay [17], 0%. Also, the “%Inh” value in assay [18] is listed as 8%; in [19], 14%.
Turning to `CCN(CC)CCCCNc1ncc2cc(-c3c(Cl)cccc3Cl)c(NC(=O)NC(C)(C)C)nc2n1`, the “%Inh” value stood at 77% in assay [1]; 0% in assay [2]; 11% in assay [3]; 25% in [4]; 57% in assay [5]; 99.2% in [6]. Moreover, the “%Inh” value in assay [7] worked out at 99.5%; in assay [8] it was 99.5%; in assay [9] it was 0%; in assay [10] it was 0%; in [11] it was 48%; in assay [20] it was 80%. Further, the “%Inh” value worked out at 61% in [12]; 74% in [13]; 94.6% in assay [14]; 15% in assay [15]; 0% in [16]; 41% in assay [17]. Further, the “%Inh” value in [18] came out at 25%; in assay [19], 69%.
For the compound `CC(C)Nc1cc(-c2ccc3c(N)n[nH]c3c2)nc(N)n1` [GSK2221681], the “%Inh” value in [1] worked out at 0%; in assay [2] it was 3%; in assay [3], 3%; in assay [4] it was 0%; in assay [5], 2%; in assay [6], 4%. In addition, the “%Inh” value in assay [7] was 0%; in assay [8] it was 0%; in [9], 35%; in assay [10] it was 0%; in assay [11] it was 0%; in [12] it was 0%. Also, the “%Inh” value in assay [13] is given as 3%; in [14], 0%; in assay [15], 9%; in assay [16], 0%; in assay [17], 0%; in assay [18], 0%. For the same compound, the “%Inh” value in assay [19] was determined as 12%.
Regarding `Cc1cc(C(=O)Nc2ccc(Oc3ccc4nc(NC(=O)C5CC5)cn4n3)cc2)nn1-c1ccccc1`, the “%Inh” value is reported as 0% in assay [1]; 7% in [2]; 22% in [3]; 0% in assay [4]; 0% in assay [5]; 0% in assay [6]. The “%Inh” value was determined as 1% in assay [7]; 0% in [8]; 57% in [9]; 37% in assay [10]; 16% in [11]; 30% in assay [20]. Further, the “%Inh” value was 21% in assay [12]; 82% in [13]; 38% in assay [14]; 0% in assay [15]; 0% in [16]; 12% in [17]. Moreover, the figures for the “%Inh” value in assay [18] and in [19] were 53% and 0%, respectively.
As to `O=C(NCCCN1CCOC1=O)c1cnc(NCc2cc(Cl)ccc2Cl)nc1NC1CCCC1`, the “%Inh” value in assay [1] is recorded as 10%; in assay [2], 0%; in [3], 15%; in assay [4] it was 0%; in assay [5], 0%; in assay [6], 0%. In addition, the “%Inh” value was determined as 10% in [7]; 0% in [8]; 24% in assay [9]; 18% in assay [10]; 23% in [11]; 10% in assay [20]. Further, the “%Inh” value turned out to be 26% in assay [12]; 0% in assay [13]; 0% in assay [14]; 10% in assay [15]; 2% in assay [16]; 17% in assay [17]. Also, the “%Inh” value in [18] worked out at 0%; in assay [19], 17%.
Take `CN(C)CC(O)COc1ccc(Nc2nccc(-c3cnn4nc(N5CCOCC5)ccc34)n2)cc1` (stereo not drawn) [GW767488]: the “%Inh” value turned out to be 56% in [1]; 79% in assay [2]; 4% in assay [3]; 0% in assay [4]; 63% in assay [5]; 59% in assay [6]. In addition, the “%Inh” value in assay [7] is listed as 34%; in assay [8], 37%; in assay [9], 58%; in [10] it was 7%; in [11] it was 10%; in assay [20] it was 8%. In addition, the “%Inh” value in [12] stood at 78%; in [13] it was 41%; in [14], 27%; in assay [15], 51%; in assay [16], 50%; in assay [17], 1%. In addition, the “%Inh” value in [18] and in assay [19] was 0% in each case.
With `Cl.Oc1cc(-c2nc(-c3ccccc3)[nH]c2-c2ccncc2)ccc1Cl` [SB-386023], the “%Inh” value in assay [1] turned out to be 53%; in assay [2] it was 0%; in assay [3], 0%; in assay [4], 32%; in assay [5], 9%; in assay [6] it was 11%. The “%Inh” value in assay [7] was found to be 29%; in assay [8] it was 5%; in assay [9], 10%; in assay [10], 1%; in assay [11], 31%; in assay [20] it was 67%. The “%Inh” value in assay [12] stood at 92.8%; in assay [13], 0%; in [14] it was 6%; in assay [15] it was 0%; in assay [16], 0%; in [17] it was 23%. Moreover, the “%Inh” value is 26% in [18] and 0% in assay [19].
Turning to `CC(C)N1C(=O)Cc2cc(Nc3ncc(C(F)(F)F)c(NCc4cccc(S(C)(=O)=O)c4)n3)ccc21`, the “%Inh” value in assay [1] was 0%; in [2], 33%; in assay [3], 87%; in assay [4], 0%; in assay [5], 70%; in assay [6] it was 0%. Besides, the “%Inh” value was 0% in assay [7]; 0% in [8]; 86% in assay [9]; 10% in [10]; 0% in assay [11]; 0% in [20]. The “%Inh” value in [12] was 0%; in assay [13] it was 42%; in assay [14] it was 0%; in assay [15], 23%; in [16], 0%; in assay [17] it was 20%. Also, the “%Inh” value in assay [18] turned out to be 50%; in assay [19], 13%.
For `Cl.Cl.NC[C@H](CC1CCCCC1)NC(=O)c1cc(Br)c(-c2ccnc3[nH]ccc23)s1` [GSK1581427], the “%Inh” value in assay [1] was 0%; in [2] it was 6%; in assay [3] it was 19%; in assay [4] it was 82%; in assay [5], 0%; in assay [6] it was 42%. The “%Inh” value in [7] came to 0%; in [8], 4%; in assay [9] it was 1%; in [10], 0%; in [11], 0%; in assay [20] it was 0%. Also, the “%Inh” value in [12] turned out to be 0%; in [13], 56%; in assay [14] it was 0%; in assay [15], 57%; in assay [16], 0%; in assay [17], 0%. Besides, the “%Inh” value stood at 6% in [18] and 0% in assay [19].
For `Cc1ccc2c(-c3ccncc3)c(-c3ccc(F)cc3)nn2c1.Cl` [GW461484], the “%Inh” value in [1] is reported as 53%; in assay [2], 21%; in assay [3], 26%; in [4], 0%; in assay [5] it was 70%; in assay [6] it was 0%. Moreover, the “%Inh” value in assay [7] was 0%; in assay [8], 0%; in assay [9] it was 21%; in assay [10], 0%; in assay [11], 5%; in assay [20] it was 53%. Also, the “%Inh” value in [12] was found to be 2%; in assay [13] it was 0%; in [14], 0%; in [15], 0%; in [16] it was 0%; in assay [17] it was 66%. The figures for the “%Inh” value in assay [18] and in assay [19] were 15% and 0%, respectively.
Regarding `O=C(NCCNc1ccnc(NCc2ccc(F)cc2)n1)c1cc2ccccc2s1` [GSK1379944], the “%Inh” value was 2% in assay [1]; 1% in [2]; 14% in assay [3]; 17% in assay [4]; 0% in [5]; 0% in assay [6]. Also, the “%Inh” value was 14% in assay [7]; 0% in assay [8]; 19% in assay [9]; 21% in assay [10]; 44% in [11]; 6% in [20]. Besides, the “%Inh” value in assay [12], in assay [13], in assay [14], in assay [15], in [16] and in assay [17] was 0% each time. The “%Inh” value was 0% in [18] and 17% in [19].

The values are drawn from article PMC5540273 (PLoS ONE, 2017).
